Out of some 300,000 compounds screened, about 2,500 (0.83%) were called active. Rule as the data show it: active = inhibition above about 60%; inconclusive = no clear call, values can overlap the other calls; inactive = below that. Many of the other results were omitted from the sample, so actives are more common in it than they were.
Assay: 5' untranslated region of α-synuclein, MLPCN primary screen (AID 1813);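 also: H4 neuroglioblastoma cells stably carrying SNCA 5'UTR luciferase fusion; 0% = DMSO wells and 100% = positive control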
Details: alpha-synuclein 5'UTR reporter, inhibitor activity; hits give high values; tested at 7.5 µM

Structure (SMILES) | inhibition
CCCCCCCCCCCCn1ccc(=N)cc1 | 104% (active)
CN1CCN(c2cc(N3CCNCC3)ccc2[N+](=O)[O-])CC1 | 9.3% (inactive)
Cc1ccc(Cn2c(C)c3cnn(CC(=O)N4CCC5(CC4)OCCO5)c(=O)c3c2C)cc1 | 12% (inactive)
O=C(OCCN1CCOCC1)C1(c2ccccc2)CCCC1 | 1.68% (inactive)
Cc1nc2ccc(N3CCN(C)CC3)cc2nc1C | -72% (inactive)
c1cc2c(cc1CCNC1CCCCCC1)OCO2 | 2.86% (inactive)
CC(C)n1c(=O)c(C=Nc2ccc(Br)cc2)c(O)n(Cc2ccco2)c1=O | -1.22% (inactive)
CN(C)c1ccc(/C=C2\CC3C4CC=C5CC(O)CCC5(C)C4CCC3(C)C2=O)cc1 (stereo not given) | 8.56% (inactive)
COc1cccc(-c2nc3ccc(N4CCN(C)CC4)cc3[nH]2)c1 | 68.9% (active)
CSc1nc2ccc(C)cc2c(=O)n1-c1cccnc1 | -1.34% (inactive)
CCOc1ccc(-c2cc(C)[n+](CCN(CC)CC)c(-c3ccc(OCC)cc3)c2)cc1 | 95.2% (active)
Cc1c(Oc2cc(NN3CCCCC3)c([N+](=O)[O-])cc2[N+](=O)[O-])cccc1[N+](=O)[O-] | 15.3% (inactive)
Cc1cccc2c(CCN)c[nH]c12 | 10.6% (inactive)
c1cc2c(cc1[C@H]1OC[C@H]3[C@@H]1CO[C@@H]3c1ccc3c(c1)OCO3)OCO2 | 72.8% (active)
CNP1(NC)=Nc2nn(-c3ccccc3)c(N)c2C(c2ccccc2)=N1 | 9.19% (inactive)
O=C1/C(=C\c2ccc3c(c2)OCO3)N2CCC1CC2 | 17.4% (inactive)
CCN(N=Nc1nonc1OC)c1nonc1OC | -2.32% (inactive)
Cc1ccc(P(=S)(c2ccc(C)o2)N2CCOCC2)o1 | -9.28% (inactive)
COc1ccc2c(c1O)-c1cccc3c1[C@@H](C2)N(C)CC3 | -3.62% (inactive)
Cc1cccc(NC(=O)N2CC3CC(C2)c2cccc(=O)n2C3)c1 (stereo not given) | 13.7% (inactive)

Reference: PubChem BioAssay AID1813 (Broad Institute, 2009)
